Measurements: PubChem BioAssay
Records with an inconclusive call do not appear. Active and inactive are the calls of the source.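 The calls were made as follows, unless noted: active = viability loss from added drug above about 55%, and viability with drug at most 40%, in both replicates (limit read from the data, passing the limit was not always enough); inconclusive = both conditions met in only one replicate; inactive = neither replicate meets both conditions.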

Tests used:
[1] = reducers of endogenous Her2 protein level, primary screen, SKBR3 breast tumor cells, AlphaScreen, ATP viability (AID 461;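 active = Her2 level under about 52% in both replicate screens, with viability over 70% of control, limit read from the data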;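 as to Her2 level: lower value means less Her2 protein in the cells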;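 as to viability: percent of carrier control wells set as 100% viability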); details: 18-24 h, measured here: SKBR3 viability, ATP luminescence, at 10 µM
[2] = molecular target: Receptor tyrosine-protein kinase erbB-2 (Homo sapiens) (UniProt P04626); test: as above; details: 18-24 h, at 10 µM, stronger effect = lower value
Chain of Receptor tyrosine-protein kinase erbB-2 (Homo sapiens) (P04626 whole entry, looked up): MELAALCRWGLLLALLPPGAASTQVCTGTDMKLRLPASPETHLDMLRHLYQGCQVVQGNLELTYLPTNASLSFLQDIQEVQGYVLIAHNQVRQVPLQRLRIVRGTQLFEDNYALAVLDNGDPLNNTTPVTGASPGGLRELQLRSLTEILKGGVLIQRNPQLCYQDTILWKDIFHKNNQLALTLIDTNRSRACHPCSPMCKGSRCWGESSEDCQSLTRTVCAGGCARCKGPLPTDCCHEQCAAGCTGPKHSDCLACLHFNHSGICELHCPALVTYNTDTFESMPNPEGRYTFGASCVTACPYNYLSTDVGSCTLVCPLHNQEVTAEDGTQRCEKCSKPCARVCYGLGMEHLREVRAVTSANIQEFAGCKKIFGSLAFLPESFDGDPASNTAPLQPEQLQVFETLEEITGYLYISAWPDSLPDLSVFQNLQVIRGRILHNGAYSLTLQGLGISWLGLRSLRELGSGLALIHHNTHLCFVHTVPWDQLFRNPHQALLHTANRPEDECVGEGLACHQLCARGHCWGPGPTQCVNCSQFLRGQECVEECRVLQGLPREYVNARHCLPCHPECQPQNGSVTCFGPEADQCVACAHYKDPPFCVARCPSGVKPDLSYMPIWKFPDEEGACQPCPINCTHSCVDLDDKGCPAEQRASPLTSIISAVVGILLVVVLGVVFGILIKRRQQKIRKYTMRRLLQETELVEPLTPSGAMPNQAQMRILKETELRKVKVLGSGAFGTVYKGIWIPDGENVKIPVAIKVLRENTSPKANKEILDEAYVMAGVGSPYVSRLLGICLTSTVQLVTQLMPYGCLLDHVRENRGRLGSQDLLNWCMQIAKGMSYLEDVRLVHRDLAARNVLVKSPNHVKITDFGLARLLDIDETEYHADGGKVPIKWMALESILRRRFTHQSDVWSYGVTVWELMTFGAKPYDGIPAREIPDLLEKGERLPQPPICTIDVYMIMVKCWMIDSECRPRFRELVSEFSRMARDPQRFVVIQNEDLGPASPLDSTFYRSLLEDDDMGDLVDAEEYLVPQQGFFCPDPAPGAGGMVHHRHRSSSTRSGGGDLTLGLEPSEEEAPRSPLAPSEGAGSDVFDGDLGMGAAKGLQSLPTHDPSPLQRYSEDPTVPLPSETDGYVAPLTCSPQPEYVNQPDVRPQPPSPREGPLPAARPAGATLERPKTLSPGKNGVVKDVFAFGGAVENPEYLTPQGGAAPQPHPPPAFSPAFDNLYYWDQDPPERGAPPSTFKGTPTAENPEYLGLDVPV

[3] = HUVEC growth inhibition – cell-based, human, primary screen (AID 575;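 active = viability at or below 30% in both replicate assays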;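 also: 100% = median of untreated cell wells with 0.1% DMSO on each plate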); details: HUVEC proliferation, CellTiter-Glo luminescence, 72 h; at 10 µM; stronger effect = lower value
[4] = growth inhibitors of H69AR lung tumor, primary screen, human, duplicate replicates (AID 580;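 active = viability at or under a set limit in both replicates, limit being median viability minus 3 SD, cut at about 48% in these data, passing the limit was not always enough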;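 also: 100% = mean luminescence of untreated wells and 0% = no signal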); details: H69AR lung tumor cells viability, ATP luminescence, 72 h; at 10 µM; stronger effect = lower value
[5] = reversal of MRP1-mediated doxorubicin resistance, pilot screen, H69AR cells, doxorubicin co-treatment (AID 601); details: CellTiter-Glo, 72 h, at 10 µM; for differential viability (reversal): stronger effect = higher value
[6] = 384-well plate pilot, post-Golgi transport modulator project, inhibition of yeast transport mutant growth (AID 636; in the data active = inhibition above about 31%); details: absorbance 615 nm, about 18 h, stronger effect = higher value
[7] = growth suppression of yeast trafficking mutant, preliminary HTS, modulators of trafficking downstream of Golgi apparatus project, 1536-format plate, OD 615 nm (AID 637; in the data active = inhibition above about 30%); details: yeast transport mutant growth, absorbance 615 nm, 18 h; stronger effect = higher value
[8] = SK-BR-3 cell growth inhibitors, pilot screen, 24 h, human (AID 572;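 active = viability at or below 10% of carrier control in both of two separate runs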;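 also: compound exposure lasted between 18 and 24 h rather than exactly 24 h; 100% = carrier-treated control wells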); details: SK-BR-3 viability, CellTiter-Glo luminescence, at 10 µM, stronger effect = lower value
[9] = OD615 S. cerevisiae growth inhibition, permissive medium, pilot counter-assay, permissive growth control for S. cerevisiae lifespan shortening project (AID 705;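 active = growth inhibition above 25% in both replicates, a cutoff set 3 SD above the mean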); details: OD615, 24 h, at 10 µM, stronger effect = higher value
[10] = Restrictive medium S. cerevisiae growth inhibition, OD615, pilot screen of yeast lifespan reduction project, restrictive growth control (AID 706;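 active = growth inhibition above a set limit, 3 SD over mean compound inhibition, in both replicates, cut at about 43% in these data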;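 also: modified DeaD lifespan yeast strain shifted to restrictive glucose medium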); details: OD615, 48 h, at 10 µM, stronger effect = higher value
[11] = viability gain of MRP-1-high H69AR cells under doxorubicin, pilot screen, MRP-1 activator project, CellTiter-Glo, duplicate (AID 807;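 active = viability increase at or above a cutoff of the median across tested compounds plus 3 SD, cut at about 8.5% in these data, passing the limit was not always enough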;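 also: compound pretreatment 18-22 h then 72 h combined with doxorubicin; 0% = doxorubicin alone and 100% = vehicle without doxorubicin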); details: H69AR viability with doxorubicin, CellTiter-Glo luminescence; at 10 µM; stronger effect = higher value
[12] = growth suppression of beta-catenin knockout HCT116, pilot screen, human colon tumor cells (AID 823;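 active = cell viability at or below a set limit in both duplicate runs, the limit being the all-compound median minus 4 SD, cut at about 23% in these data, passing the limit was not always enough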;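 also: 0% = wells killed by 20 µM Hyamine and 100% = untreated DMSO cell wells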); details: CellTiter-Glo, 60 h, at 10 µM, stronger effect = lower value
[13] = growth suppression of PTEN-deleted HCT116, pilot screen, cell-based, HCT116 clonal line, CellTiter-Glo (AID 824;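 active = viability at or below 27.92% in each of two runs, the all-compound median minus 4 SD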;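 also: 0% = 20 µM Hyamine control and 100% = vehicle cell control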); details: 60 h, at 10 µM, stronger effect = lower value
[14] = inhibitors of the yeast RAM network, pilot screen, dse1pr::URA3 reporter, 5-FOA selection (AID 869;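 active = inhibition over a set limit, the all-compound mean plus 3 SD, in both replicate runs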;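 also: 0% = DMSO wells with no growth and 100% = 10 µM 1-NA-PP1 with full growth; RAM network block rescues cells from 5-FOA so hits raise OD615 growth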); details: S. cerevisiae dse1pr::URA3 5-FOA growth, OD615, 2 d; at 10 µM; stronger effect = higher value; strain carries analog-sensitive mutant Cbk1 kinase
[15] = H69AR cells + 2 uM doxorubicin, measured here: viability with 2 uM doxorubicin, stronger effect = lower value
[16] = H69AR cells, compound alone cytotoxicity

Row | Structure (SMILES) | viability [1] [%] | Her2 level [2] | viability [3] | viability [4] | differential viability (reversal) ([5]; H69AR cells + 2 uM doxorubicin) | viability [5, 15] [%] | viability [5, 16] [%] | inhibition [6] | inhibition [7] | viability [8] | growth inhibition [9] | growth inhibition [10] | viability increase [11] | viability [12] | viability [13] | inhibition [14]
1 | Cc1cc(C)c2c(=O)[nH]c(=O)n(Cc3ccccc3)c2n1 | 64 | 75.5% (inactive) | 81.7% (inactive) | 95.7% (inactive) | 10.9% (inactive) | 84.8 | 95.7 | -5.26% (inactive) | 6.55% (inactive) | – | – | – | – | – | – | –
2 | CCn1c2ccccc2c2cc(N)ccc21 | 117 | 91.5% (inactive) | – | – | -6.75% (inactive) | 56.8 | 50 | -5.73% (inactive) | 1.59% (inactive) | 117% (inactive) | – | – | – | – | – | –
3 | CCC1CCc2c(sc3ncnc(N4CCOCC4)c23)C1 (stereo not drawn) | 89.5 | 87% (inactive) | – | 89.3% (inactive) | -14.3% (inactive) | 104 | 89.3 | -5.14% (inactive) | -0.16% (inactive) | 89.5% (inactive) | – | – | – | – | – | –
4 | COc1cccc(N2C(=O)N(c3ccccc3Cl)C3CS(=O)(=O)CC32)c1 (stereo not drawn) | – | – | 106% (inactive) | 98% (inactive) | 9.28% (inactive) | 88.7 | 98 | -6.71% (inactive) | 3.45% (inactive) | 93% (inactive) | – | – | – | – | – | –
5 | CN(C)CCCN1c2ccccc2Sc2ccccc21 | – | – | 74.2% (inactive) | 74.7% (inactive) | -8.33% (inactive) | 83 | 74.7 | – | – | 66.5% (inactive) | – | – | – | – | – | –
6 | N#C/C(=C(/O)COC(=O)CCC1CCCCC1)c1nc2ccccc2[nH]1 | 126 | 31% (active) | – | 38.1% (active) | -9.79% (inactive) | 47.9 | 38.1 | -4.8% (inactive) | 2.3% (inactive) | 126% (inactive) | – | – | – | – | – | –
7 | COc1cc(C)nc(N2CCCC(C(=O)Nc3cccc(Cl)c3Cl)C2)n1 (stereo not drawn) | 71 | 62.5% (inactive) | – | – | -1.86% (inactive) | 58.3 | 56.4 | 0.39% (inactive) | -10.2% (inactive) | 71% (inactive) | – | – | – | – | – | –
8 | CC(C)N=c1cc2n(-c3ccc(Cl)cc3)c3ccccc3nc-2cc1Nc1ccc(Cl)cc1 | – | – | 9.11% (active) | 64.4% (inactive) | -6.59% (inactive) | 71 | 64.4 | – | – | 102% (inactive) | – | – | – | – | – | –
9 | CC1=C(C(=O)OCC(C)C)C(c2cc3c(cc2Br)OCO3)NC(=O)N1C (stereo not drawn) | 99 | 75% (inactive) | – | 88.9% (inactive) | -12.5% (inactive) | 101 | 88.9 | -1.82% (inactive) | -3.83% (inactive) | 99% (inactive) | 0.885% (inactive) | -13.9% (inactive) | -2.54% (inactive) | 81.2% (inactive) | 68.4% (inactive) | -0.395% (inactive)
10 | COCc1cc(=O)[nH]c(Nc2nc3ccccc3o2)n1 | 112 | 80% (inactive) | – | 30.3% (active) | -9.32% (inactive) | 39.6 | 30.3 | -4.27% (inactive) | -6.72% (inactive) | 112% (inactive) | – | – | – | – | – | –
11 | CN1CCc2nc(SCCOc3ccccc3)c(C#N)cc2C1 | 150 | 25% (active) | – | 84.8% (inactive) | -13.7% (inactive) | 98.5 | 84.8 | -1.69% (inactive) | 0.67% (inactive) | 150% (inactive) | – | – | – | – | – | –
12 | O=C(NC1CCCC1)C(c1cccs1)N(C(=O)c1ccno1)c1ccccc1 (stereo not drawn) | 57.5 | 92% (inactive) | 95.2% (inactive) | 91.2% (inactive) | 6.13% (inactive) | 85.1 | 91.2 | -3.78% (inactive) | 5.08% (inactive) | – | – | – | – | – | – | –
13 | COC(=O)Cn1c(CCS(=O)(=O)c2ccc(C)cc2)nc2ccccc21 | – | – | 96.5% (inactive) | 76.4% (inactive) | 6.58% (inactive) | 69.8 | 76.4 | -0.91% (inactive) | -1.64% (inactive) | 99% (inactive) | – | – | – | – | – | –
14 | COc1ccc(OCCOC(=O)c2cccc(-n3cnnn3)c2)cc1 | – | – | 107% (inactive) | 100% (inactive) | 7.56% (inactive) | 92.6 | 100 | -8.36% (inactive) | 1.64% (inactive) | 90% (inactive) | – | – | – | – | – | –
15 | Cc1ccc(NC(=O)c2ccco2)c(NC(=O)CN2C(=O)c3ccccc3C2=O)c1 | – | – | 110% (inactive) | 87.6% (inactive) | -18.2% (inactive) | 106 | 87.6 | -0.41% (inactive) | 3.27% (inactive) | 97% (inactive) | – | – | – | – | – | –
16 | Cn1c(=O)[nH]c(=O)c2c1nc(CN1CCN(c3cccc(Cl)c3)CC1)n2CCc1ccccc1 | 75 | 96% (inactive) | – | – | -1.32% (inactive) | 24.8 | 23.5 | -1.04% (inactive) | -6.98% (inactive) | 75% (inactive) | – | – | – | – | – | –
17 | O=C(NC1CCCc2ccccc21)C1CCN(c2nnc(-n3cccc3)s2)CC1 (stereo not drawn) | 84.5 | 94.5% (inactive) | – | 97.3% (inactive) | 6.74% (inactive) | 90.6 | 97.3 | 1.41% (inactive) | -2% (inactive) | 84.5% (inactive) | -1.88% (inactive) | -6.53% (inactive) | -4.06% (inactive) | 89.5% (inactive) | 85% (inactive) | 1.14% (inactive)
18 | OC(CCN1CCCC1)(c1ccccc1)C1CCCCC1 (stereo not drawn) | – | – | 69.5% (inactive) | 95.9% (inactive) | 6.63% (inactive) | 89.3 | 95.9 | – | – | 93% (inactive) | – | – | – | – | – | –
